# From PubChem BioAssay
# Records with an inconclusive call do not appear. Calls of active or inactive are those of the source.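 The calls were made as follows, unless noted: active = viability at or under a set limit in both replicates, limit being median viability minus 3 SD (cut at about 48% in these data, passing the limit was not always enough); inconclusive = at or under the limit in just one replicate; inactive = at or above the limit in both replicates.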
# Legend:
# [1] = Her2 expression decrease, cell viability multiplex – SKBR3 breast tumor cells, AlphaScreen, ATP viability, primary screen (AID 461;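 active = Her2 level under about 52% in both replicate screens, with viability over 70% of control, limit read from the data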;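 as to Her2 level: lower value means less Her2 protein in the cells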;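 as to viability: percent of carrier control wells set as 100% viability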); details: SKBR3 Her2 protein level, 18-24 h, measured here: SKBR3 viability, ATP luminescence, at 10 µM
# [2] = biological target: Receptor tyrosine-protein kinase erbB-2 (Homo sapiens) (UniProt P04626); experiment: as above; details: 18-24 h, at 10 µM, stronger effect = lower value
# [3] = reduced viability of SK-BR-3 breast cancer cells – cell-based, 24 h, human, pilot screen (AID 572;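 active = viability at or below 10% of carrier control in both of two separate runs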;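 also: compound exposure lasted between 18 and 24 h rather than exactly 24 h; 100% = carrier-treated control wells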); details: SK-BR-3 viability, CellTiter-Glo luminescence, at 10 µM, stronger effect = lower value
# [4] = HUVEC growth inhibition – cell-based, human, primary screen (AID 575;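 active = viability at or below 30% in both replicate assays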;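 also: 100% = median of untreated cell wells with 0.1% DMSO on each plate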); details: HUVEC proliferation, CellTiter-Glo luminescence, 72 h; at 10 µM; stronger effect = lower value
# [5] = H69AR cell proliferation blockers – human, duplicate replicates, primary screen (AID 580); details: H69AR lung tumor cells viability, ATP luminescence, 72 h; at 10 µM; stronger effect = lower value;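 also: 100% = mean luminescence of untreated wells and 0% = no signal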
# [6] = MRP1 drug-resistance reversers in H69AR cells – cell-based, doxorubicin co-treatment, pilot screen (AID 601;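 active = viability loss from added drug above about 55%, and viability with drug at most 40%, in both replicates, limit read from the data, passing the limit was not always enough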); details: CellTiter-Glo, 72 h, at 10 µM; for differential viability (reversal): stronger effect = higher value
# [7] = yeast transport mutant growth inhibition pilot in 384-well plates, post-Golgi transport modulator project (AID 636; in the data active = inhibition above about 31%); details: absorbance 615 nm, about 18 h, stronger effect = higher value
# [8] = growth suppression of yeast trafficking mutant, preliminary HTS, modulators of trafficking downstream of Golgi apparatus project, 1536-format plate, OD 615 nm (AID 637; in the data active = inhibition above about 30%); details: yeast transport mutant growth, absorbance 615 nm, 18 h; stronger effect = higher value
# [9] = S. cerevisiae growth inhibition in permissive medium (OD615), pilot counter-assay for S. cerevisiae lifespan shortening project, permissive growth control (AID 705;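 active = growth inhibition above 25% in both replicates, a cutoff set 3 SD above the mean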); details: OD615, 24 h, at 10 µM, stronger effect = higher value
# [10] = S. cerevisiae growth inhibition in restrictive medium, OD615, pilot screen, restrictive growth control, yeast lifespan reduction project (AID 706;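 active = growth inhibition above a set limit, 3 SD over mean compound inhibition, in both replicates, cut at about 43% in these data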;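 also: modified DeaD lifespan yeast strain shifted to restrictive glucose medium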); details: OD615, 48 h, at 10 µM, stronger effect = higher value
# [11] = doxorubicin toxicity protection in MRP-1 cells – H69AR cells, CellTiter-Glo, duplicate, MRP-1 activator project, pilot screen (AID 807;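 active = viability increase at or above a cutoff of the median across tested compounds plus 3 SD, cut at about 8.5% in these data, passing the limit was not always enough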;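 also: compound pretreatment 18-22 h then 72 h combined with doxorubicin; 0% = doxorubicin alone and 100% = vehicle without doxorubicin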); details: H69AR viability with doxorubicin, CellTiter-Glo luminescence; at 10 µM; stronger effect = higher value
# [12] = viability of HCT116 without oncogenic beta-catenin – human colon tumor cells, pilot screen (AID 823;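 active = cell viability at or below a set limit in both duplicate runs, the limit being the all-compound median minus 4 SD, cut at about 23% in these data, passing the limit was not always enough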;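 also: 0% = wells killed by 20 µM Hyamine and 100% = untreated DMSO cell wells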); details: HCT116 beta-catenin knockout viability, CellTiter-Glo, 60 h; at 10 µM; stronger effect = lower value
# [13] = viability of PTEN-null HCT116 cells – cell-based, HCT116 clonal line, CellTiter-Glo, pilot screen (AID 824;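 active = viability at or below 27.92% in each of two runs, the all-compound median minus 4 SD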;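 also: 0% = 20 µM Hyamine control and 100% = vehicle cell control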); details: HCT116 PTEN-deleted viability, 60 h, at 10 µM, stronger effect = lower value
# [14] = RAM pathway blockade in budding yeast – dse1pr::URA3 reporter, 5-FOA selection, pilot screen (AID 869;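 active = inhibition over a set limit, the all-compound mean plus 3 SD, in both replicate runs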;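 also: 0% = DMSO wells with no growth and 100% = 10 µM 1-NA-PP1 with full growth; RAM network block rescues cells from 5-FOA so hits raise OD615 growth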); details: S. cerevisiae dse1pr::URA3 5-FOA growth, OD615, 2 d; at 10 µM; stronger effect = higher value; strain carries analog-sensitive mutant Cbk1 kinase
# [15] = RAM signaling pathway blockade in yeast – S. cerevisiae, Pdr1DBD-CYC8 efflux-inhibited sensitized strain, primary screen (AID 1298;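 active = RAM network inhibition above 8.4% in each of two replicates, 3 SD over the compound average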;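 also: 0% = DMSO untreated cells without growth and 100% = 10 µM 1-NA-PP1 full growth; higher means more yeast growth rescued from 5-FOA killing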); details: S. cerevisiae cbk1-as DSE1-URA3 strain, 5-FOA growth OD615, 2 d; at 50 µM; stronger effect = higher value
# [16] = H69AR cells + 2 uM doxorubicin, measured here: viability with 2 uM doxorubicin, stronger effect = lower value
# [17] = H69AR cells, compound alone cytotoxicity
# Sequence of Receptor tyrosine-protein kinase erbB-2 (Homo sapiens) (P04626 whole entry, looked up): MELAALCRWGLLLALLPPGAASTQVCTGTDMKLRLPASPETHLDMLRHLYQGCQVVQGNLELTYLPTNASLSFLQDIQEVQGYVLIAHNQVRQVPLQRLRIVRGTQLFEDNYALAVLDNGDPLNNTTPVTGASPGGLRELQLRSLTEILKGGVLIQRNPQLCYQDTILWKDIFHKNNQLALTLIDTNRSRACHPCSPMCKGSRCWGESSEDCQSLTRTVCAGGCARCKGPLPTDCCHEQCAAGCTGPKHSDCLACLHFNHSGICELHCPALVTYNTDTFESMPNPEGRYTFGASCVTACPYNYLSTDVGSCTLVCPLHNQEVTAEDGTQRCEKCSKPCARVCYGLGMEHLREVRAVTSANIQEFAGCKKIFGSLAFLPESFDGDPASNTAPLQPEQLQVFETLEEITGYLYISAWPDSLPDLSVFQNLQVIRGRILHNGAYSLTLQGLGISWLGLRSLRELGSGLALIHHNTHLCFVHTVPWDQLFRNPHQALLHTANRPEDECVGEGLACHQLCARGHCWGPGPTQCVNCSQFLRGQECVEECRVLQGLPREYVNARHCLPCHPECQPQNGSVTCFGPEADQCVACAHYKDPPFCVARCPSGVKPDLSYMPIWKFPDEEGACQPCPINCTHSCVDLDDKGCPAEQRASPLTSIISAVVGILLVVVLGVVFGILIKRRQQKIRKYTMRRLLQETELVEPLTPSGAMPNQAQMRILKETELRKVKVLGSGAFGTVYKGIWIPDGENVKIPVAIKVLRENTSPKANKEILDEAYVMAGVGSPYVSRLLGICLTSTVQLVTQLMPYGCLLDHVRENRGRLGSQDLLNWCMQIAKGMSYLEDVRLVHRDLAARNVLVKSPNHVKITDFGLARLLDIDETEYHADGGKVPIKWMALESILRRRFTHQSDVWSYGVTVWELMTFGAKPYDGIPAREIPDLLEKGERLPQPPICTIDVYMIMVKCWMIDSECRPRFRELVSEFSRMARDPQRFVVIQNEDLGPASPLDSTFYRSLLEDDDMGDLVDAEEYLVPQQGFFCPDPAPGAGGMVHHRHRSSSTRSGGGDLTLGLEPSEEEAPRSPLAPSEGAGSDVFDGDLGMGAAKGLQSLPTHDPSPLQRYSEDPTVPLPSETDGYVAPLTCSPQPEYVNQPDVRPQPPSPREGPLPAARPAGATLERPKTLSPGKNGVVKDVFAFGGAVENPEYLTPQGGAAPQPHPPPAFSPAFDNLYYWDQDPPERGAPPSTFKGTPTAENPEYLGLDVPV
SMILES,viability [1] [%],Her2 level [2],viability [3],viability [4],viability [5],differential viability (reversal) ([6]; H69AR cells + 2 uM doxorubicin),"viability [6, 16] [%]","viability [6, 17] [%]",inhibition [7],inhibition [8],growth inhibition [9],growth inhibition [10],viability increase [11],viability [12],viability [13],inhibition [14],RAM network inhibition [15]
CCOC(=O)N1CCC(N2C(=O)c3ccccc3C2Nc2ccccc2C)CC1 (stereo not given),95.5,96.5% (inactive),95.5% (inactive),84% (inactive),79.8% (inactive),32% (inactive),47.8,79.8,-5.2% (inactive),-8.5% (inactive),-16.1% (inactive),-23.2% (inactive),-4.35% (inactive),88.2% (inactive),82.5% (inactive),2.58% (inactive),7.43% (inactive)
COCCNC(=O)Cn1cc2c(n1)CCCCC2,93.5,101% (inactive),93.5% (inactive),112% (inactive),95.7% (inactive),7.38% (inactive),88.3,95.7,-1.41% (inactive),-1% (inactive),-8.06% (inactive),5.06% (inactive),0.1% (inactive),104% (inactive),96.5% (inactive),3.16% (inactive),5.21% (inactive)
C=CCSc1nc2sc(C)c(C)c2c(=O)[nH]1,97.5,107% (inactive),97.5% (inactive),83.3% (inactive),90.7% (inactive),9.9% (inactive),80.8,90.7,-5.87% (inactive),-10.3% (inactive),-7.21% (inactive),-12.2% (inactive),0.97% (inactive),109% (inactive),89% (inactive),1.19% (inactive),4.66% (inactive)
CCCCCCn1c(SCC(=O)OC)nc2c1c(=O)[nH]c(=O)n2C,100,90% (inactive),100% (inactive),81.1% (inactive),70.9% (inactive),0.365% (inactive),70.6,70.9,-4.8% (inactive),1.33% (inactive),-12.9% (inactive),9.17% (inactive),-1.89% (inactive),98.6% (inactive),103% (inactive),0.08% (inactive),2.66% (inactive)
C=CCSc1nnc(-c2cccnc2)o1,95,99.5% (inactive),95% (inactive),103% (inactive),96.9% (inactive),9.17% (inactive),87.8,96.9,-5.6% (inactive),9% (inactive),-1.77% (inactive),7.71% (inactive),-1.02% (inactive),101% (inactive),101% (inactive),0.94% (inactive),0.16% (inactive)
CCOC(=O)Cn1c(=O)c(-c2ccccc2N)nc2ccccc21,101,84.5% (inactive),101% (inactive),85.3% (inactive),75.6% (inactive),-6.16% (inactive),81.7,75.6,-5.6% (inactive),-2% (inactive),2.3% (inactive),0.83% (inactive),-1.72% (inactive),108% (inactive),98.8% (inactive),2.16% (inactive),3.47% (inactive)
O=C(O)COc1ccc(S(=O)(=O)NCCc2ccccc2)cc1,105,103% (inactive),105% (inactive),115% (inactive),106% (inactive),27.5% (inactive),78.8,106,-6.4% (inactive),2.62% (inactive),-6.59% (inactive),10.2% (inactive),-0.3% (inactive),108% (inactive),96.2% (inactive),1.84% (inactive),-2.61% (inactive)
Cc1cccc(N2CCN(C(=O)c3cc4ccccc4oc3=O)CC2)c1C,90.5,116% (inactive),90.5% (inactive),98.6% (inactive),100% (inactive),8.08% (inactive),92,100,-6.53% (inactive),-7.67% (inactive),-4.18% (inactive),-0.595% (inactive),1.65% (inactive),88.5% (inactive),94.3% (inactive),0.78% (inactive),-1.13% (inactive)
O=C(Nc1ccc(Cl)cn1)c1cccnc1,104,112% (inactive),104% (inactive),81.6% (inactive),70.1% (inactive),-17.4% (inactive),87.6,70.1,-0.52% (inactive),-6.56% (inactive),-8.23% (inactive),-14.8% (inactive),-4.65% (inactive),63% (inactive),62% (inactive),1.56% (inactive),-0.47% (inactive)
COCCNC(=O)CN1C(=O)CSc2ncccc21,83.5,88% (inactive),83.5% (inactive),97.8% (inactive),86.4% (inactive),-8.7% (inactive),95.1,86.4,-4.67% (inactive),-0.33% (inactive),2.19% (inactive),-5.72% (inactive),-0.21% (inactive),102% (inactive),92% (inactive),1.92% (inactive),0.97% (inactive)
